# Hits are enriched below; roughly 3% of the tested compounds scored in any of these assays.
# FBPA coupling cs = qHTS Assay for Inhibitors of Fructose-1,6-bisphosphate Aldolase from Giardia Lamblia: Coupling assay counterscreen; coupling enzyme system counterscreen, AmpLite Red fluorescence; activity change, negative = inhibition, % at 58.2 µM, hits read low; 0.67% of 290,000 active; AID 2472, 2010; in the data active = activity change below about -30%
#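 Counterscreen lacking aldolase: glyceraldehyde-3-phosphate coupling-enzyme reagent preincubated 10 min at RT with compound (at 57.5 uM final), then substrate/coupling system with AmpLite Red added; fluorescence read at 525/598 nm after 20 min RT.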
# Tau FP inhib = qHTS for Inhibitors of Tau Fibril Formation, Fluorescence Polarization; Microtubule-associated protein tau (Homo sapiens), P10636; K18 P301L tau heparin fibrillization, Alexa594 FP, 6 h; Potency, µM (titrated, usually from 57.7 µM), usual class: inhibitors; 0.39% of 280,000 active; AID 1468, 2008; also: nearly all actives have a fitted effect of over 55% in size
# Target sequence (P10636 561-689 P618L limits assumed): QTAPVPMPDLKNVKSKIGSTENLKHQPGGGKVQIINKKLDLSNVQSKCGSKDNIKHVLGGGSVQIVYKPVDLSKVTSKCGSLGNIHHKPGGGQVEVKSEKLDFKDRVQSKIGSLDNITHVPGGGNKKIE
#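 K18 P301L tau (15 uM unlabeled/0.24 uM Alexa 594-labeled, final) + compound + heparin 20 uM final; 100 mM NaOAc pH 7; 6 hr 37 C; ThT 30 uM final added, 1 hr RT; FP ex 555/em 632 nm.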
# Tau fibril ThT = qHTS for Inhibitors of Tau Fibril Formation, Thioflavin T Binding. recombinant tau K18 P301L, heparin-induced fibrillization, ThT fluorescence. Potency, µM (doses to about 57.4 µM), actives largely listed as inhibitors. 2.1% of 270,000 active; also: nearly all actives have a fitted effect of over 55% in size
#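 Tau K18 P301L fragment (15 uM unlabeled plus 0.24 uM Alexa 594-labeled) in 100 mM sodium acetate pH 7 with compound, fibrillization induced by 20 uM heparin for 6 hr at 37 C. Thioflavin T (30 uM) added, fluorescence read after 1 hr (ex 450, em 510 nm).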
# Tau fluor cs = Counterscreen qHTS for Inhibitors of Tau Fibril Formation, Fluorescence Polarization | AID 1463, 2008 | Potency, µM (highest dose often 57.7 µM) | tau K18 P301L (four-repeat tau fragment) Alexa594 fluorescence, heparin fibrillization | 0.93% of 280,000 active; also: nearly all actives have a fitted effect of over 55% in size
#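 Human K18 P301L tau (15 uM unlabeled plus 0.24 uM Alexa 594-labeled, final) in 100 mM sodium acetate pH 7 was mixed with compound and 20 uM heparin and incubated 6 hr at 37 C.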
# JMJD2E inh = qHTS Assay for Inhibitors of Human Jumonji Domain Containing 2E (JMJD2E). 1.6% of 230,000 active. Potency, µM (titrated, usually from 57.1 µM), actives largely listed as inhibitors. Lysine-specific demethylase 4E (Homo sapiens), B2RXH2. JMJD2E catalytic domain, FDH-coupled NADH fluorescence (FDH is formaldehyde dehydrogenase); also: nearly all actives have a fitted effect of over 50% in size
# Target sequence (B2RXH2 1-337 limits assumed): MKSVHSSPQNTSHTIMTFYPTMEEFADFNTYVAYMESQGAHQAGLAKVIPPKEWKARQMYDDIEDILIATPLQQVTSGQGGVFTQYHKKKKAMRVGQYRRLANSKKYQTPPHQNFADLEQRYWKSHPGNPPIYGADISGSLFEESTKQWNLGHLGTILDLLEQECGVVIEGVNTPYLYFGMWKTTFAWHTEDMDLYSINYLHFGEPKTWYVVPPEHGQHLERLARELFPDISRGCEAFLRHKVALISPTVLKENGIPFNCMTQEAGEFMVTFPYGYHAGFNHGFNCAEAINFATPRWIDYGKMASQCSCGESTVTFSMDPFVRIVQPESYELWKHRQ
# A number is an active result; . = inactive; ? = inconclusive; / = no result shown; ! = not confirmed by another sample; [ ] = remark or other dose. Unless noted, calls follow the shape of the dose curve; as a rule, active = well fitted curve in the direction sought with a large enough effect; inconclusive = small, poorly fitted or top-dose-only effect, or another doubt; inactive = no such curve, though single readings can be large; an effect the other way counts as inactive or inconclusive.
SMILES,FBPA coupling cs,Tau FP inhib,Tau fibril ThT,Tau fluor cs,JMJD2E inh
Oc1[nH]c(=S)sc1C=C1N=c2ccccc2=N1,.,.,14µM,.,.
COc1cc(-c2nc(Cc3c(F)cccc3Cl)no2)cc(OC)c1OC,.,.,?,15.8µM[quencher],?
COc1cc(C2Nc3ccc4ncccc4c3C3=C2C(=O)CCC3)cc(OC)c1O (stereo unspecified),.,.,?,.,.
Cc1cccc(Oc2coc3cc(OCC(=O)NC4CCCCC4)ccc3c2=O)c1,/,.,?,.,/
CCCC[C@H]1CCCO[C@@](C(=O)NCCN2CCOCC2)(C(F)(F)F)C1,.,/,/,/,/
CC1=CC(C)(C)Nc2ccc(C)cc21,.,.,?,.,14µM
COc1ccc(NC(=O)Nc2ccc(N3CCOCC3)c3nonc23)c(OC)c1,.,.,?,.,.
CC(C)(C)C(=O)[C@@H]1[C@@H]2C(=O)N(c3ccc4c(c3)OCCO4)C(=O)[C@@H]2C2c3ccccc3C=CN21 (stereo partly specified),-30,?,28µM,?,.
COc1ccc(Cl)cc1NC(=O)CSc1nc(-c2ccccc2)c2ccccc2n1,/,?,.,.,/
Cc1cc(S(=O)(=O)C(CNC(=O)c2ccc(OC(C)C)cc2)c2cccs2)ccc1F (stereo unspecified),/,.,.,.,/
Cc1nn(CCCC(=O)Nc2cccc(F)c2)c(=O)c2c1sc1ccccc12,/,.,?,?,/
C/C=C1\COC(C(=O)NC)(C(F)(F)F)C=C1C=C1CCCCC1 (stereo unspecified),.,/,/,/,/
N#C/C(=C/c1ccc(N2CCOCC2)o1)c1ccc(Br)cc1,/,?,14µM,?,?
CSc1cccc(NC(=O)c2ccc3c(c2)CCCN3S(C)(=O)=O)c1,/,.,.,?,/
COc1ccc(/C=N/NC(=O)c2cc(-c3cccn3C)n[nH]2)cc1OC,.,.,?,.,.
Nc1c(C(=O)Nc2ccc(Br)cc2)sc2nc(-c3ccncc3)ccc12,/,.,?,?,/
Cc1c(NC(=O)Nc2ccc(Cl)c(Cl)c2)sc2nc3n(c(=O)c12)CCC(C)CC3 (stereo unspecified),/,?,.,?,/
Cc1ccc(C(=O)Nc2nc(=O)n(C(=O)c3ccccc3C)s2)cc1,.,?,14µM,.,.
CCCCC1CCC(C(=O)N2CC(=O)Nc3ccc(Cl)cc3C2c2ccc(F)cc2)CC1 (stereo unspecified),/,.,.,.,/
CSc1nnc(-c2ccco2)c(-c2ccco2)n1,-34,?,13µM,?,?
S=C(NC1CCCCC1)N1CCN(c2ccccn2)CC1,-40.6,.,.,.,.
CCOc1cccc(CNc2ccc(O)cc2)c1OCc1ccc(Cl)cc1,-51,13µM,8.9µM,?,.
O=C1/C(=C\c2cccs2)Sc2ccc3ccccc3c21,.,.,1µM,.,.
O=C(COC(=O)CCN1C(=O)/C(=C\C=C\c2ccccc2)SC1=S)Nc1cc(F)ccc1F,.,.,6.3µM,?,.
N#Cc1ccccc1-c1ccc2ncnc(NCc3cccs3)c2c1,.,/,/,/,/
SMILES,FBPA coupling cs,Tau FP inhib,Tau fibril ThT,Tau fluor cs,JMJD2E inh
CCCCN1/C(=C/c2ccc3ccccc3[n+]2CC)Sc2ccccc21,.,.,14µM,.,14µM
CN(CCC#N)C(=O)COC(=O)c1c2c(nc3ccccc13)/C(=C/c1ccco1)CC2,.,?,?,?,25.1µM
Cc1ccc(S(=O)(=O)c2nc(Nc3nccs3)sc2Cl)cc1,.,.,?,15.8µM[quencher],.
CC(C)CCn1c(O)c(N=Nc2ccccn2)c2ccccc21,.,.,?,.,.
CCC(Oc1ccccc1)C(=O)Nc1ccccc1OCc1cc(=O)n2ccccc2n1 (stereo unspecified),/,.,.,.,/
CSc1nsc(/C=C/Nc2ccc(O)cc2C)c1C#N,-33,25µM,16µM,?,13µM
C(=Nc1ccc(Nc2ccccc2)cc1)c1ccc2ccccc2c1,.,?,7.94µM,8.91µM[quencher],.
O=C(Nc1ccc(-c2csc(Nc3ccc(Cl)cc3)n2)cc1)c1cc([N+](=O)[O-])cc(C(F)(F)F)c1,.,?,?,7.1µM[quencher],.
CN(C)c1ccc(/C=N\NC(=S)SCN2C(=O)C3CCC(C)(C2=O)C3(C)C)cc1 (stereo unspecified),.,.,8.9µM,13µM[quencher],?
CCCNc1nc(C#N)nc(Nc2ccccc2)n1,.,/,/,/,/
CCOC(=O)Nc1c(O)ccc2oc(C)c(-c3ccccc3)c12,-56.7,.,.,.,.
COCO[C@H]([C@@H](C)C=C(Br)Br)[C@@H](C)COCc1ccc(OC)cc1,.,/,/,/,/
Oc1ccc(N=Cc2ccc(O)c(O)c2)cc1,-46.5,8.91µM,3.16µM,?,0.631µM
CSc1nc(-c2ccco2)nn1S(=O)(=O)c1ccccc1,.,.,.,.,.
Nc1nnc(Cc2c[nH]c3ccccc23)s1,.,.,?,.,.
CCn1c(C)nc2cc(C(=O)N=Nc3c(O)[nH]c4c(C)cc(C)cc34)ccc21,.,.,7.08µM,.,.
COc1cc(OC)c(OC)cc1/C=N/NC(=O)c1cc(-c2cccn2C)n[nH]1,.,.,12.6µM,?,?
Cc1ccc(C(=O)/C=C/Nc2cccc([N+](=O)[O-])c2)o1,.,.,14µM,?,.
COc1ccc(NC(=S)NNc2ccc(S(=O)(=O)Nc3ccccc3C(=O)O)cc2[N+](=O)[O-])cc1,.,?,12.6µM,10µM[quencher],?
COc1ccc(-n2c(=O)c3c4c(sc3n(CC(=O)N3CCCCC3C)c2=O)CCC4)c(OC)c1 (stereo unspecified),/,.,.,.,/
COc1ccccc1N1CCN(c2nc3ccccc3n3cnnc23)CC1,/,.,?,.,/
[O-][N+]1=c2ccc(Nc3ccccc3)cc2=NC12CCCCC2,-50,?,7.1µM,?,?
Cn1cccc1/C=C1\SC(=Nc2cccc(O)c2)NC1=O,.,.,7.1µM,?,.
Oc1ccc(-c2csc(Nc3ncccn3)n2)cc1O,.,.,11.2µM,?,28.2µM
O=C(CSc1n[nH]c(-c2ccccc2Cl)n1)N1CCN(c2ccc(F)cc2)CC1,/,.,.,.,/
C=CCNC(=S)Nc1cccc2ccccc12,-51,.,.,.,.
O=C(CN1C(=O)/C(=C\C=C\c2ccccc2)SC1=S)Nc1ccc(F)cc1,.,.,.,.,.
CC(=O)Nc1ccc2nc(NC(=O)c3ccc([N+](=O)[O-])s3)sc2c1,.,.,1.1µM,?,.
Cc1[nH]c(C(=O)N/N=C/c2ccc(N(C)C)cc2)c(C)c1C(=O)N/N=C/c1ccc(N(C)C)cc1,.,.,2.2µM,?,?

# Screening data: PubChem, National Center for Advancing Translational Sciences (NCATS)
